The other results are listed elsewhere or left out. The source made the active and inactive calls.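 Rule for the calls: active = activation above the solvent-only control wells' mean plus 3 SD (cut at about 11% in these data); inactive = the rest.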

Sequence of Neuropeptide Y receptor type 2 (Homo sapiens) (P49146 whole entry, looked up): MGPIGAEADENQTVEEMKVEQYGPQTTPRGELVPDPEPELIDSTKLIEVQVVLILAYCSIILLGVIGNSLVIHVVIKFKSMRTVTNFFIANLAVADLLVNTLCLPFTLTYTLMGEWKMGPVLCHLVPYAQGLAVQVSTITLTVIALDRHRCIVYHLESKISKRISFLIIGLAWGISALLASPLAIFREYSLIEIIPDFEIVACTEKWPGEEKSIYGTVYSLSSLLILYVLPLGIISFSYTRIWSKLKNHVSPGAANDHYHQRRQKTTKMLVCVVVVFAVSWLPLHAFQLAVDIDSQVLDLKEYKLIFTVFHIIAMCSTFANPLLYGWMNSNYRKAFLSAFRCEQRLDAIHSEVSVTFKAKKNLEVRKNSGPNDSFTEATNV

This experiment has as its target Neuropeptide Y receptor type 2 (Homo sapiens) (UniProt P49146). The experiment can be described thus: NPY-Y2 direct agonists without NPY, counter-screen for NPY-Y1 potentiator project, cell-based, fluorescence (AID 1698).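 Note: 0% = DMSO with isoproterenol and 100% = 40 nM NPY maximal response; agonism lowers cAMP so well fluorescence drops in active wells.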 As to conditions: HEK293 Y2-CNGC, membrane potential fluorescence, agonist mode; at 3.6 µM; hits give high values.
For the compound `O=C1/C(=C/c2coc3ccc(O)cc3c2=O)SC(=S)N1c1ccccc1`, the activation is 15.2% (active).
On to `COC(=O)c1ccc(NC(=O)CN(c2ccc(C)cc2)S(=O)(=O)c2c(C)n[nH]c2C)cc1`, for which the activation is 47% (active).
To `N#Cc1ccc(C(=O)Nc2nc(-c3cccs3)c(C(=O)C(F)(F)F)s2)cc1` belongs 0.24% (inactive); to `COC(=O)c1sc(-c2ccc(C(C)(C)C)cc2)cc1NC(=O)/C=C/C(=O)O`, 22.8% (active).
Regarding `O=C(c1cccs1)N1CCN(C(=O)N2CCOCC2)CC1`, the activation is -9.63% (inactive).
In the case of `O=C(Nc1ccc2c(c1)CCC2)c1cccc(S(=O)(=O)Nc2ccccc2Cl)c1`, the activation was 10.3% (active).
With `CCn1c2ccccc2c2cc(NC(=O)Nc3ccc([N+](=O)[O-])cc3C)ccc21`, the activation was 23.4% (active).
In the case of `COCCn1nnnc1C(c1ccccc1Cl)N1CCN(c2ccccc2OC)CC1` (stereo unspecified), the activation is 6.66% (inactive).
On to `CC1=C/C(=N\OS(=O)(=O)c2ccccc2)C=CC1=O`, for which the activation is 26.8% (active).
With `O=C(Nc1ccccc1C(F)(F)F)c1cc(-c2ccc(O)cc2)on1`, the activation was -2.58% (inactive).
`O=[N+]([O-])c1cc(Cl)cc(/C=N/NC(=S)Nc2cc(S(=O)(=O)N3CCOCC3)ccc2Cl)c1O`: the activation is 63.2% (active).
To `CC(=O)c1ccc(NC(=O)C2CC(=O)Nc3nc4ccccc4n32)cc1` (stereo unspecified) belongs 34.2% (active); to `Cc1cccc(OCC(O)CN2CCN(CCN3C(=O)c4cccc5cccc(c45)C3=O)CC2)c1C` (stereo unspecified), 63% (active); to `CN1C(=O)c2ccccc2C(C(=O)NCCCN2CCCC2)C1c1c[nH]c2ccccc12` (stereo unspecified), -0.28% (inactive).
Consider `CSc1nc(-c2ccco2)nn1C(=O)c1ccccc1Cl`, for which the activation was 26% (active).
Regarding `Cc1ccccc1NCC(=O)N/N=C\c1ccc([N+](=O)[O-])s1`, the activation was 39.5% (active).
